Entries with a potency or affinity are not part of this list. Records with an inconclusive call do not appear. Calls of active or inactive are those of the source.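 The calls were made as follows, unless noted: active = signal-lowering compounds whose fitted half-maximal concentration is at or below twice the top tested dose in every run; inconclusive = runs disagree, flat 30 to 70% inhibition, or poor curve fit; inactive = the rest.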

The nature of one experiment: inhibitors of CMV-promoter luciferase reporter, dose response, counter-screen for Pax8 inhibitor project, cell-based, HEK293, luminescence, dry powder (AID 743020).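 Also: HEK293 cells stably expressing the CMV luciferase reporter.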 Particulars: SteadyGlo luminescence, 24 h; series mostly up to 35 µM. (A reporter such as luciferase makes a cellular process visible.)
On to `COc1ccccc1N1CCN(Cc2cc(Br)c(O)c3ncccc23)CC1`, for which the outcome was inactive. For `Oc1ccc(/C=N\Nc2cc(N3CCOCC3)nc(N3CCOCC3)n2)c(O)c1`, the compound was called inactive. Still for that read-out and setting: then `O=C1C=CC(=O)c2c(O)c(N3CCN(CCOCCO)CC3)c(Br)c(O)c21`, with “inactive”. On to `CCN(c1nc(N)c(C(=O)N=C(N)N)nc1Cl)C(C)C`, for which the outcome was inactive.

Turning to `Cc1ccc(C)c(N2CCN(C(=O)CCCCCn3c(=S)[nH]c4ccc(N5CCOCC5)cc4c3=O)CC2)c1`, the compound was called inactive. On the same count and under the same terms, then `CCc1ccc(CNC(=O)C2CCCN(c3nnc(C)c4c(C)n(-c5ccccc5)nc34)C2)cc1` (stereo not drawn), with “inactive”; and `C[C@@H](NC(=O)c1nc[nH]c1C(=O)N[C@@H](Cc1ccccc1)C(=O)OC(C)(C)C)c1ccccc1`, with “inactive”. As for `O=C(N/N=C/c1ccc(O)cc1)c1[nH]c2ccc(Br)cc2c1-c1ccccc1`, the compound was classed as inactive. Turning to `COc1ccc(O)c(/C=N/NC(=O)c2ccc(N3CCCC3=O)cc2)c1`, the call was inactive. Same read-out and setting: to `C#CCN(C[C@@H]1[C@@H](OC(=O)NCCCCCC)[C@@H](OC(=O)NCCCCCC)Cn2c(=O)ccc(=O)n21)S(=O)(=O)c1ccc(C)cc1` belongs “inactive”; to `FC(F)(F)c1nnc2c(Sc3ccccc3)nc3ccc(Cl)cc3n12`, “inactive”. Consider `C#CCN(C[C@H]1[C@H](OC(=O)Nc2c(C)noc2C)[C@H](OC(=O)Nc2c(C)noc2C)C[C@@H](C(=O)OC)[C@H]1C(=O)OC)S(=O)(=O)c1ccc(C)cc1`, for which the outcome was inactive.

Take `COC(=O)C12OCC34C(CC5C(C)=C(O)C(=O)CC5(C)C3C(O)C1O)OC(=O)C(OC(=O)C=C(C)C)C24` (stereo not drawn): the result was inactive.

`O=C(Nc1nc(-c2cccs2)c(-c2cccs2)s1)C1(c2ccccc2)CC1`: the compound was called inactive. Regarding `CCO[C@H]1OC(C(=O)N2CCN(Cc3ccccc3)CC2)=C[C@@H](c2ccc(C(F)(F)F)cc2)[C@@H]1CCCO`, the call was inactive. For `COc1ccc(-c2cc(-c3ccccc3)c(C#N)c(S(C)(=O)=O)n2)cc1`, the compound was classed as inactive. The same measure, in the same setting: to `O=C(CN1C(=O)c2ccccc2S1(=O)=O)N1CCc2ccccc21` belongs “inactive”. On to `Cc1ccc(-c2cn3cc(C)ccc3n2)cc1`, for which the compound was classed as inactive. `CC(=O)OC(C)(C)/C=C/C(=O)[C@](C)(O)C1[C@H](O)C[C@@]2(C)C3CC=C4C(C=C(O[C@@H]5O[C@H](CO)[C@@H](O)[C@H](O)[C@H]5O)C(=O)C4(C)C)[C@]3(C)C(=O)C[C@]12C` (stereo partly drawn): the result was inactive. As to `CCSc1ccc(-c2cc(NC=O)c3ncc(-c4cccc(C(=O)NCCN(C)C)c4)n3c2)cc1`, the call was inactive. For `O=C(O)c1ccc(N/N=C/c2ccc3nccnc3c2)cc1`, the call was inactive.

As for `COc1ccccc1C#Cc1ccc([C@H]2[C@@H](CO)N(C(=O)C3CCCCC3)[C@H]2C#N)cc1`, the call was inactive. Take `CCN(CC)CC(C)(C)C(=O)/C=C/c1ccc(/C=C/C(=O)C(C)(C)CN(CC)CC)cc1`: the result was inactive. The same measure, in the same setting: to `COc1ccc(S(=O)(=O)Nc2ccc3c(c2)C(=O)N([C@H](C)CO)C[C@H](C)[C@@H](CN(C)S(=O)(=O)c2ccc(C)cc2)OCCCC[C@H](C)O3)cc1` belongs “inactive”; to `CN(C)CCOc1ccc2c(c1)C(=O)C(=Cc1ncc([N+](=O)[O-])n1C)C2`, “inactive”; to `C=C1C2(C(=O)Nc3ccc(SC(F)F)cc3)CCC(C2)C1(C)C` (stereo not drawn), “inactive”. Same read-out and setting: then `CCCN(CCC)Cc1c(C(=O)N/N=C/C(C)=C\c2ccco2)nnn1-c1nonc1N`, with “inactive”.

On to `O=C(CCCN1C(=O)/C(=C/c2cccc(Br)c2)SC1=S)Nc1cccnc1`, for which the compound was called inactive. On to `Cc1ccc(S(=O)(=O)N2CCCCC2)cc1NC(=O)Cc1c[nH]c2ccccc12`, for which the result was inactive.

For the compound `COc1ccc(-c2ccc3c(c2)[C@H]2[C@H](CCN2S(=O)(=O)c2ccc(OC)cc2)[C@H](CO)N3C)cc1`, the result was inactive. `CC(C)=CCC/C(C)=C/CNC(=O)C[C@H]1C[C@H](C(=O)N2CCOCC2)[C@@]2(C)c3[nH]c4ccc(Cl)cc4c3CCN2C1=O`: the compound was called inactive. Turning to `C=C1C(=O)O[C@@H]2[C@H]1CC[C@H](C)[C@]1(O)CCC(=O)[C@@]21C`, the call was inactive. In the case of `O=C(Nc1cccc(Cl)c1)Nc1csc([N+](=O)[O-])c1`, the compound was classed as inactive. Take `CCc1ccc2[nH]c3nc(N/N=C/c4ccc(O)cc4O)nnc3c2c1`: the outcome was inactive. On the same count and under the same terms, then `O=C(NCc1cccnc1)/C(=C\c1ccc(-c2ccc(Cl)c(Cl)c2)o1)S(=O)(=O)c1ccccc1`, with “inactive”. Take `O=C(NCC1CCCO1)C(=Cc1cccc([N+](=O)[O-])c1)C(=O)NCC1CCCO1` (stereo not drawn): the call was inactive. As to `C=C(C)C(=O)OC1(C(F)(F)F)Oc2cc(C)ccc2NC1=O` (stereo not drawn), the outcome was inactive. As to `C[C@H](O)C#Cc1ccc2c(c1)O[C@H](CN(C)Cc1ccc(-c3ccccc3)cc1)[C@@H](C)CN([C@@H](C)CO)S2(=O)=O`, the result was inactive. As to `O=C(O)c1cccc(N/N=C/c2cccs2)c1`, the outcome was inactive.

A further experiment can be described thus: non-specific cell cytotoxicity, dose response, cytotoxicity control for PAX8 inhibitor project, plate reader, dry powder samples (AID 743021; call rule not given here). As to conditions: cell line, non-specific cytotoxicity counter-screen; series mostly up to 35 µM. (In general: Counterscreens check selectivity or assay interference.)
`COc1ccccc1N1CCN(Cc2cc(Br)c(O)c3ncccc23)CC1`: the result was inactive. Still for that read-out and setting: to `Oc1ccc(/C=N\Nc2cc(N3CCOCC3)nc(N3CCOCC3)n2)c(O)c1` belongs “inactive”; to `CCN(c1nc(N)c(C(=O)N=C(N)N)nc1Cl)C(C)C`, “inactive”; to `Cc1ccc(C)c(N2CCN(C(=O)CCCCCn3c(=S)[nH]c4ccc(N5CCOCC5)cc4c3=O)CC2)c1`, “inactive”. Turning to `CCc1ccc(CNC(=O)C2CCCN(c3nnc(C)c4c(C)n(-c5ccccc5)nc34)C2)cc1` (stereo not drawn), the compound was classed as inactive. Take `C[C@@H](NC(=O)c1nc[nH]c1C(=O)N[C@@H](Cc1ccccc1)C(=O)OC(C)(C)C)c1ccccc1`: the call was inactive. For `O=C(N/N=C/c1ccc(O)cc1)c1[nH]c2ccc(Br)cc2c1-c1ccccc1`, the call was inactive. Turning to `COc1ccc(O)c(/C=N/NC(=O)c2ccc(N3CCCC3=O)cc2)c1`, the compound was classed as inactive. Take `FC(F)(F)c1nnc2c(Sc3ccccc3)nc3ccc(Cl)cc3n12`: the result was inactive.

Take `C#CCN(C[C@H]1[C@H](OC(=O)Nc2c(C)noc2C)[C@H](OC(=O)Nc2c(C)noc2C)C[C@@H](C(=O)OC)[C@H]1C(=O)OC)S(=O)(=O)c1ccc(C)cc1`: the outcome was inactive. Consider `COC(=O)C12OCC34C(CC5C(C)=C(O)C(=O)CC5(C)C3C(O)C1O)OC(=O)C(OC(=O)C=C(C)C)C24` (stereo not drawn), for which the call was inactive. As to `O=C(Nc1nc(-c2cccs2)c(-c2cccs2)s1)C1(c2ccccc2)CC1`, the result was inactive. As for `CCO[C@H]1OC(C(=O)N2CCN(Cc3ccccc3)CC2)=C[C@@H](c2ccc(C(F)(F)F)cc2)[C@@H]1CCCO`, the call was inactive. On to `COc1ccc(-c2cc(-c3ccccc3)c(C#N)c(S(C)(=O)=O)n2)cc1`, for which the result was inactive.

Turning to `O=C(CN1C(=O)c2ccccc2S1(=O)=O)N1CCc2ccccc21`, the compound was called inactive. With `Cc1ccc(-c2cn3cc(C)ccc3n2)cc1`, the compound was classed as inactive. As to `CC(=O)OC(C)(C)/C=C/C(=O)[C@](C)(O)C1[C@H](O)C[C@@]2(C)C3CC=C4C(C=C(O[C@@H]5O[C@H](CO)[C@@H](O)[C@H](O)[C@H]5O)C(=O)C4(C)C)[C@]3(C)C(=O)C[C@]12C` (stereo partly drawn), the result was inactive. `CCN(CC)CC(C)(C)C(=O)/C=C/c1ccc(/C=C/C(=O)C(C)(C)CN(CC)CC)cc1`: the outcome was inactive. With `COc1ccc(S(=O)(=O)Nc2ccc3c(c2)C(=O)N([C@H](C)CO)C[C@H](C)[C@@H](CN(C)S(=O)(=O)c2ccc(C)cc2)OCCCC[C@H](C)O3)cc1`, the compound was classed as inactive. In the case of `CN(C)CCOc1ccc2c(c1)C(=O)C(=Cc1ncc([N+](=O)[O-])n1C)C2`, the compound was classed as inactive. `C=C1C2(C(=O)Nc3ccc(SC(F)F)cc3)CCC(C2)C1(C)C` (stereo not drawn): the call was inactive. Turning to `CCCN(CCC)Cc1c(C(=O)N/N=C/C(C)=C\c2ccco2)nnn1-c1nonc1N`, the outcome was inactive. Turning to `O=C(CCCN1C(=O)/C(=C/c2cccc(Br)c2)SC1=S)Nc1cccnc1`, the outcome was inactive.

As to `Cc1ccc(S(=O)(=O)N2CCCCC2)cc1NC(=O)Cc1c[nH]c2ccccc12`, the result was inactive. Regarding `COc1ccc(-c2ccc3c(c2)[C@H]2[C@H](CCN2S(=O)(=O)c2ccc(OC)cc2)[C@H](CO)N3C)cc1`, the outcome was inactive.

In the case of `CC(C)=CCC/C(C)=C/CNC(=O)C[C@H]1C[C@H](C(=O)N2CCOCC2)[C@@]2(C)c3[nH]c4ccc(Cl)cc4c3CCN2C1=O`, the compound was classed as inactive. Turning to `C=C1C(=O)O[C@@H]2[C@H]1CC[C@H](C)[C@]1(O)CCC(=O)[C@@]21C`, the result was inactive. For `O=C(Nc1cccc(Cl)c1)Nc1csc([N+](=O)[O-])c1`, the call was inactive. The same measure, in the same setting: to `CCc1ccc2[nH]c3nc(N/N=C/c4ccc(O)cc4O)nnc3c2c1` belongs “inactive”. Take `O=C(NCc1cccnc1)/C(=C\c1ccc(-c2ccc(Cl)c(Cl)c2)o1)S(=O)(=O)c1ccccc1`: the compound was called inactive. Still for that read-out and setting: then `O=C(NCC1CCCO1)C(=Cc1cccc([N+](=O)[O-])c1)C(=O)NCC1CCCO1` (stereo not drawn), with “inactive”; and `C=C(C)C(=O)OC1(C(F)(F)F)Oc2cc(C)ccc2NC1=O` (stereo not drawn), with “inactive”; and `C[C@H](O)C#Cc1ccc2c(c1)O[C@H](CN(C)Cc1ccc(-c3ccccc3)cc1)[C@@H](C)CN([C@@H](C)CO)S2(=O)=O`, with “inactive”.

`O=C(O)c1cccc(N/N=C/c2cccs2)c1`: the outcome was inactive.

(Values after PubChem BioAssay.)
